This is a sample that favours compounds with a hit; in the whole collection about 3.6% have one here.
Peg3 prom inh = Peg3 promoter-driven luciferase inhibitors, primary screen, cell-based, HeLa, luciferase luminescence; 1.7% of 360,000 active; inhibition, % at 20 µM; HeLa PEG-Prom luciferase reporter, overnight;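 active = inhibition of at least 50% at 20 µM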
KKLEB cytotox = cytotoxicity in KKLEB CF airway cells, primary screen, cytotoxicity control for CF NF-kB inhibitor project, cell-based, uHTS, fluorescence assay plates. KKLEB CF airway cells viability, ATPlite luminescence, overnight; active compounds read low; cells stimulated with P. aeruginosa culture filtrate. activity change (cytotoxicity), % at 5 µM. 0.36% of 360,000 active. AID 602141, 2011;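 active = corrected activity change at or below -50% at 5 µM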
CF NFkB block = inhibitors of PAF-induced NF-kB signaling, primary screen, cell-based, GFP fluorescence, uHTS; KKLEB NF-kB-GFP reporter, GFP fluorescence overnight; inhibition, % at 5 µM; 0.86% of 360,000 active;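 active = at least 50% inhibition at 5 µM, scaled per plate between neutral and stimulator controls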;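 note: PAF is a Pseudomonas aeruginosa culture filtrate used as stimulus; plate controls were PAF-stimulated DMSO wells for no effect and unstimulated DMSO wells for full effect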
Mdm2-MdmX inh = inhibitors of human Mdm2-MdmX association, primary screen, cell-based, luminescence, split luciferase, SaOS-2, uHTS; SaOS-2 split-luciferase Mdm2/MdmX complementation; 3% of 330,000 active; inhibition, % at 8 µM; AID 485346, 2010;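 active = inhibition of at least 50% at 8 µM in the primary screen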
Target sequence (O15151 whole entry, looked up): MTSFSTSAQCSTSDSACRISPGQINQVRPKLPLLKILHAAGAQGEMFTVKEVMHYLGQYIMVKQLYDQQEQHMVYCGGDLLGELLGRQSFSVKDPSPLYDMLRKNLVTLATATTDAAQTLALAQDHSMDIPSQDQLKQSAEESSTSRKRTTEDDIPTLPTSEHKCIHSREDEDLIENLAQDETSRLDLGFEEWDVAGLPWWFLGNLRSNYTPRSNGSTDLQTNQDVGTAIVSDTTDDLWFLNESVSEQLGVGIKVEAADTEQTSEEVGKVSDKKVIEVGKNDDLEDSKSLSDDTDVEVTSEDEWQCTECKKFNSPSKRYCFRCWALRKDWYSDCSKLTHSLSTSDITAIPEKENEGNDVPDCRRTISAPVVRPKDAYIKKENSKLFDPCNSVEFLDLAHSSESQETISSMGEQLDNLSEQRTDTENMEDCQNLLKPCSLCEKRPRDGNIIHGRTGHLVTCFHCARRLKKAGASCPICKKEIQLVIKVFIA
Target sequence (Q00987 whole entry, looked up): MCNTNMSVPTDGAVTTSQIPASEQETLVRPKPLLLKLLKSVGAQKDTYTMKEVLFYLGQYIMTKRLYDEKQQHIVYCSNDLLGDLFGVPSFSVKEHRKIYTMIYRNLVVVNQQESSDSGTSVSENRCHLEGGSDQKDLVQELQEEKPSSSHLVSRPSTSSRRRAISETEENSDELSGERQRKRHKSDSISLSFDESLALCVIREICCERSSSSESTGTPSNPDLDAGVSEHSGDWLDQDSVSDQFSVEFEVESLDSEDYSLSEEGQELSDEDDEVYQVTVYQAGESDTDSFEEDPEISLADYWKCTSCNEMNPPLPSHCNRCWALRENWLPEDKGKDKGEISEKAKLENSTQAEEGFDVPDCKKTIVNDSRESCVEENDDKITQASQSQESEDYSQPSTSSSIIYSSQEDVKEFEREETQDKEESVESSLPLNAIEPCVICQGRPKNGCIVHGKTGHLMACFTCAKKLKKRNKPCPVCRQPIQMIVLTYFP
HSP90 inh = HSP90 inhibitors, primary screen, cell lysate, luminescence | inhibition, % at 5.6 µM | 0.91% of 290,000 active | Rabbit reticulocyte lysate, luciferase refolding luminescence, 3 h;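 active = inhibition above the screen-wide mean plus 3 SD, computed separately per campaign, cut at about 16% in these data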;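 note: 0% = DMSO wells and 100% = 60 µM geldanamycin wells; inhibitors lower the luminescence because luciferase stays unfolded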
LGR2 antag = inhibitors of bursicon-induced LGR2 CRE-luciferase signal, primary screen, cell-based, HEK293, CRE-luciferase reporter, bursicon stimulation. Drosophila bursicon receptor LGR2 (rickets). bursicon-stimulated, 4 h. inhibition, % at 9.99 µM. 0.35% of 380,000 active;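 active = drop in luminescence signal, shown as inhibition above about 50% in the replicate tests, limit read from the data, passing the limit was not always enough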;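 note: agonist challenge used bursicon conditioned medium at about half maximal strength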
An asterisk follows results filed as active; ? = inconclusive; . = no result shown.

SMILES	Peg3 prom inh	KKLEB cytotox	CF NFkB block	Mdm2-MdmX inh	HSP90 inh	LGR2 antag
Cc1nnc(C)n1/N=C/c1cc2ccccc2nc1Cl	78*	1	-16	32	1	-13
COC(=O)c1cnc(Nc2nc(C(N)Cc3ccc(Cl)cc3)cs2)nc1C(F)(F)F (configuration not stated)	96*	-16	16	.	.	3
O=C(Cc1ccc(S(=O)(=O)N2CCOCC2)s1)NCC(=O)Nc1ccccc1Br	5	-6	13	8	.	-5
Cc1ccc(-c2nn(-c3ccccc3)cc2CN(Cc2ccccc2)C(=O)c2ccco2)o1	65*	5	-2	35	8	.
CO[C@H]1CN(C)C(=O)c2ccc(NC(=O)Cc3ccccc3)cc2OC[C@H](C)N(C(C)=O)C[C@H]1C	.	.	.	.	.	-1
CC(C)NC(=O)Nc1ccc2c(c1)C(=O)N([C@H](C)CO)C[C@H](C)[C@H](CN(C)C(=O)c1ccncc1)OCCCC[C@H](C)O2	.	.	.	.	.	-6
CCCNC(=O)c1cc2c(c(-c3cccc(-c4ccc(F)cc4)c3)n1)[C@H](CCO)N(S(=O)C(C)(C)C)C2 (some centres not stated)	51*	-25	-15	.	.	38
CN1CCN(C(=O)CCN2C(=O)/C(=C/c3cccc(Br)c3)SC2=S)CC1	77*	10	28	49	7	3
COC(=O)N/N=C/c1ccc(OS(=O)(=O)c2ccc(C)cc2)c(OC)c1	28	-1	-9	16	0	-1
O=C(O)/C=C\c1cc2c(cc1[N+](=O)[O-])OCO2	-6	14	3	-6	-1	1
COc1cc(NC(=O)c2ccc(-c3cccc([N+](=O)[O-])c3)o2)ccc1NC(=O)C(C)C	78*	7	-72	28	1	-20
COCCn1c(=NC(=O)c2cc(-c3cccs3)nc3ccccc23)sc2cc(S(N)(=O)=O)ccc21	34	-10	2	41	0	-17
N#CC(=C1C=C(Br)C(=NO)C=C1Cl)c1cccc2ccccc12	39	0	51*	.	.	13
O=C1Nc2c(Br)cc(Br)c3cccc1c23	74*	-3	-22	34	2	7
COc1ccc(Nc2nc(N)c([N+](=O)[O-])c(NCCO)n2)cc1	10	7	-4	18	-1	2
CC(=O)N[C@@H]1CC[C@@H](CCNC(=O)C2CCCCC2)O[C@H]1CO	.	.	.	.	.	-11
CC(=O)c1ccc(N=Nc2ccc(C)cc2)cc1	-118	-15	-21	-77	15	73*
Cn1c(=O)c(C(=O)NNC(=O)c2cccc(Cl)c2)c(O)c2ccccc21	64*	-24	73*	50	-2	11
CCCNC(=O)N1CC2(CN(C(=O)c3ccncc3)C2)c2c([nH]c3cc(OC)ccc23)[C@@H]1CO	.	.	.	.	.	-14
CCC(=O)NNc1nc2c(C)cc(C)cc2s1	-2	1	18	7	1	-13
O=C(CCN1C(=O)/C(=C/c2ccccc2Cl)SC1=S)N1CCOCC1	76*	-11	72*	45	7	24
O=C(C[C@H]1C=C[C@@H](NC(=O)C2CCOCC2)[C@H](CO)O1)Nc1ccc(-c2ccccc2)cc1	.	.	.	.	.	9
CC(C)c1ccc2c(c1)CCC1C(C)(CN)CCCC21C (configuration not stated)	109*	-13	13	.	-3	1
O=C(Nc1ccc(Cl)cc1)Nc1nnc(-c2ccncc2)s1	64*	-89*	84*	.	6	?
COCC(=O)Nc1nc2ccc(C)cc2s1	-210	10	-8	-101	17*	.
SMILES	Peg3 prom inh	KKLEB cytotox	CF NFkB block	Mdm2-MdmX inh	HSP90 inh	LGR2 antag
CN(C)CCCNc1nc2cc(-c3ccc(F)cc3)sc2c(=O)n1C	90*	-7	-4	.	.	2
Cc1cc(C)cc(NC(=O)c2ccc([N+](=O)[O-])o2)c1	75*	-68*	85*	32	8	15
Cn1nc(CC(=O)NC2CCCCCCCCCCC2)c2ccccc2c1=O	15	1	11	28	0	.
CN(Cc1ccco1)c1ncnc2ccc(-c3ccccc3Cl)cc12	17	10	10	20	.	.
C[C@H](NC(=O)C[C@H]1C=C[C@@H](NC(=O)CN2CCOCC2)[C@@H](CO)O1)c1ccccc1	.	.	.	.	.	4
CCCc1cc(=O)oc2c(CNc3ccc(OCC)cc3)c(O)ccc12	36	-3	53*	33	-3	0
COc1ccc(NS(=O)(=O)c2cccc(C(=O)N3CCCC3)c2)cc1	58*	13	11	-2	.	1
O=C(C[C@@H]1C=C[C@H](NC(=O)C2CCC2)[C@@H](CO)O1)NCc1ccccc1Cl	.	.	.	.	.	-8
C[C@@H]1CN([C@H](C)CO)C(=O)c2cc(NC(=O)C3CCCCC3)ccc2O[C@@H](C)CCCCO[C@@H]1CN(C)Cc1ccc2c(c1)OCO2	.	.	.	.	.	-13
O=C1c2ccccc2C(=O)C12OC(c1ccccc1)C1(C(=O)c3ccccc3C1=O)C2c1ccc([N+](=O)[O-])cc1 (configuration not stated)	-4	-2	6	14	0	.
CN1C(=O)c2cc(NC(=O)c3cccc(F)c3)ccc2OC[C@H]2O[C@@H](CC(=O)Nc3ccccc3)CC[C@H]21	.	.	.	.	.	3
Cc1ccc(S(=O)(=O)Nc2ccc3c(c2)C(=O)N([C@@H](C)CO)C[C@@H](C)[C@H](CN(C)C(=O)c2ccncc2)OCCCC[C@@H](C)O3)cc1	.	.	.	.	.	-7
CC(C)C(=O)Nc1ccc2c(c1)C(=O)N(C)[C@H]1CC[C@H](CC(=O)NCc3ccc(F)cc3)O[C@@H]1CO2	.	.	.	.	.	-6
Cc1onc(-c2ccccc2Cl)c1C(=O)Nc1ccc(-c2cn3cccnc3n2)cc1	94*	0	-10	12	0	.
CN[C@@H]1CC[C@H](c2ccc(Cl)c(Cl)c2)c2ccccc21	91*	.	13	39	5	.

From PubChem
